From PubChem BioAssay
Sampled rows, rich in hits. Any-hit rate of the full collection: about 21%.
Pf growth 48h – inhibits P. falciparum growth in the first generation, 48 h; Potency, µM (doses to about 28.7 µM), for inactives: at the top dose activity change, negative = inhibition, hits mostly inhibitors; 5.9% of 310,000 active; P. falciparum luciferase growth in erythrocytes, 48 h; active means well fitted inhibition curve with a large enough effect; inconclusive means small, poorly fitted or top-dose-only effect, or another doubt; inactive means no such curve, though single readings can be large or run the other way; further: potency means the concentration at half of the fitted maximal effect; on the % scale 0 is the no-effect control and ±100 the full control effect
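Luciferase-expressing parasites in RBCs, 2% Hct / 0.1% parasitemia final; RPMI 1640 + 0.5% Albumax; 37 C, 5% CO2, one generation; luminescence read-out, lower signal = inhibition.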
SARS PLP yeast – SARS-CoV PLP inhibition in yeast; Potency, µM (titrated, usually from 32.9 µM), inactives show at the highest dose activity, positive = growth rescue, hits mostly activators; 0.19% of 330,000 active; S. cerevisiae expressing SARS-CoV PLpro, growth rescue; further: potency means the concentration at half of the fitted maximal effect; 0% is about no effect; nearly all actives have a fitted effect of over 55% in size
Pf growth 96h – P. falciparum growth inhibition at 96 hours. P. falciparum luciferase reporter growth, 96 h. Potency, µM (highest dose often 28.7 µM), for inactives: at the top dose activity change, negative = inhibition, usual class: inhibitors. 6.9% of 320,000 active; active means well fitted inhibition curve with a large enough effect; inconclusive means small, poorly fitted or top-dose-only effect, or another doubt; inactive means no such curve, though single readings can be large or run the other way; further: potency means the concentration at half of the fitted maximal effect; on the % scale 0 is the no-effect control and ±100 the full control effect
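Plates of compound plus infected erythrocytes (2% hematocrit, 0.05% parasitemia final) incubate 96 hours, 37 C, 5% CO2. Detection reagent added; reduced luminescence from the parasites' luciferase reporter flags inhibition.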
NS1 function inh – blocks influenza NS1 protein function. Potency, µM (titrated, usually from 46.1 µM), for the others: top-dose activity, positive = more growth. 0.4% of 270,000 active. AID 2326; further: potency means the concentration at half of the fitted maximal effect; actives are rising curves; nearly all actives have a fitted effect of over 50% in size
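Recovery from NS1-induced slow growth read by OD600 in budding yeast switched to galactose assay medium (pH 6.0, -URA) at 1:100 dilution. Compound 23 nl per well; the matching strain lacking NS1 serves as control.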
Shiga toxin inh – Shiga toxin inhibition; 9.2% of 290,000 active; AID 2315; Vero cells, Shiga toxin protein synthesis inhibition reporter; inhibition, % at 38.7 µM; in the data active means inhibition mostly above about 28%, no sharp cut-off; inactive means mostly below about 43%; further: 0% is about no effect
Cycloheximide cs – affects cycloheximide protein synthesis inhibition readout, counter-screen; cell reporter, cycloheximide protein synthesis inhibition counterscreen; max response, %; 12% of 300,000 active; in the data active means max response mostly above about 13%, no sharp cut-off; inactive means mostly below about 14%; further: read at 38.3 µM for the half of the compounds with a filed dose; 0% is about no effect
An asterisk follows results filed as active; [ ] = remark or other dose. Unless noted, the call rests on the fitted dose curve.

Results for CCOC(=O)Cc1csc(NC(=O)c2ccncc2)n1 ?
Pf growth 48h: 31.2%; SARS PLP yeast: 7.7%; Pf growth 96h: 33.5%; NS1 function inh: -8.4%; Shiga toxin inh: 7.4; Cycloheximide cs: -4.4

What do the screens show for `COc1ccc(C(=O)NC(C)CCc2ccccc2)cc1` (stereo not given)?
Pf growth 48h: 6.6%; SARS PLP yeast: -0.7%; Pf growth 96h: 0.0%; NS1 function inh: -10.5%; Cycloheximide cs: 19.2*

How did NC(=O)[C@H]1CC2(CC(c3cccc(NC(=O)COc4ccc(Cl)cc4)c3)=NO2)CN1C(=O)C(c1ccccc1)c1ccccc1 (stereo not given in full) do in these assays?
Pf growth 48h: 13.1µM*; SARS PLP yeast: 1.7%; Pf growth 96h: inconclusive; NS1 function inh: 10.3%; Shiga toxin inh: -6.7; Cycloheximide cs: -1.0

Results for C[C@@H](C(=O)N[C@@H](Cc1c[nH]c2ccccc12)C(=O)O)n1nnc2ccccc2c1=O ?
Pf growth 48h: -5.1%; SARS PLP yeast: 1.4%; Pf growth 96h: inconclusive; NS1 function inh: 10.0%; Shiga toxin inh: 6.0; Cycloheximide cs: 1.8

Results for Cc1ccc(NS(=O)(=O)c2cccc(C(=O)NCC(c3ccc(F)cc3)N3CCOCC3)c2)cc1 (stereo not given) ?
Pf growth 48h: inconclusive; SARS PLP yeast: 3.2%; Pf growth 96h: inconclusive

How did Cc1ccc(OCc2nnc(SCc3nc4ccccc4[nH]3)n2Cc2ccco2)cc1 do in these assays?
Pf growth 48h: inconclusive; SARS PLP yeast: -4.1%; Pf growth 96h: 6.57µM*; NS1 function inh: -94.2%; Shiga toxin inh: 21.0; Cycloheximide cs: -4.2

Results for O=C(COC(=O)c1ccc[nH]c1=O)Nc1cc(S(=O)(=O)N2CCCCC2)ccc1Cl ?
Pf growth 48h: 0.6%; SARS PLP yeast: 2.0%; Pf growth 96h: -0.9%; Shiga toxin inh: 11.3; Cycloheximide cs: 6.6

How did O=C(CCCSc1nc2ccccc2s1)NCc1ccc2c(c1)OCO2 do in these assays?
Pf growth 48h: 13.0%; SARS PLP yeast: 8.8%; Pf growth 96h: 38.3%; NS1 function inh: 0.0%; Shiga toxin inh: -19.1; Cycloheximide cs: 17.0*

How did CC(C)N1CCN(C(=O)c2cccc(Cl)c2)CC1 do in these assays?
Pf growth 48h: 8.8%; SARS PLP yeast: -1.6%; Pf growth 96h: 6.0%; NS1 function inh: -10.9%; Shiga toxin inh: -3.6; Cycloheximide cs: -3.6

Results for CCCCCCCCCCS(=O)(=O)N/N=C/c1ccc(O)cc1 ?
Pf growth 48h: 10.1%; SARS PLP yeast: -13.4%; Pf growth 96h: 1.5%; NS1 function inh: 0.7%; Shiga toxin inh: -1.4; Cycloheximide cs: 7.4

Results for Cc1ccc(S(=O)(=O)CCC(=O)N(C)C2CCCCC2)cc1 ?
Pf growth 48h: 8.0%; SARS PLP yeast: -3.8%; Pf growth 96h: -14.5%; NS1 function inh: -0.9%; Shiga toxin inh: 25.6; Cycloheximide cs: 13.3*

Results for CCOC(=O)[C@@H]1[C@H]2COc3cc(OC)ccc3[C@H]2N2C(=O)N(c3cccc(Cl)c3)C(=O)[C@@]12C ?
Pf growth 48h: 10.4µM*; SARS PLP yeast: -2.6%; Pf growth 96h: inconclusive; NS1 function inh: 3.9%; Shiga toxin inh: 19.9; Cycloheximide cs: -2.4

Results for O=S(=O)(c1cccc(C(F)(F)F)c1)N1CCN(C(=S)NC2CC2)CC1 ?
Pf growth 48h: inconclusive; SARS PLP yeast: 2.0%; Pf growth 96h: inconclusive; NS1 function inh: 5.4%; Shiga toxin inh: -11.0; Cycloheximide cs: -1.4

What do the screens show for `COc1ccc(-n2ncc3c(Nc4cccc(C)c4)ncnc32)cc1`?
Pf growth 48h: 64.7%; SARS PLP yeast: 3.1%; Pf growth 96h: 20.2%[5.75 µM]; NS1 function inh: -5.8%; Shiga toxin inh: 108.8*; Cycloheximide cs: 15.2*

Results for O=S(=O)(c1ccc2c(c1)OCCO2)N1CCN(S(=O)(=O)c2ccc3nc(Cl)c(Cl)nc3c2)CC1 ?
Shiga toxin inh: 18.4; Cycloheximide cs: 27.3*

What do the screens show for `O=C(Nc1cccc(-c2cn3ccccc3n2)c1)c1cccs1`?
Pf growth 48h: 55.7%; SARS PLP yeast: -16.2%; Pf growth 96h: 82.5%; NS1 function inh: -21.7%; Shiga toxin inh: 60.8*; Cycloheximide cs: 33.7*

What do the screens show for `CCOC(=O)Nc1cccc2ccccc12`?
SARS PLP yeast: 5.1%; Pf growth 96h: 17.6%; NS1 function inh: -4.4%; Shiga toxin inh: 11.8; Cycloheximide cs: 6.3

Results for O=C(NC(=S)Nc1nc2c(s1)CSc1ccccc1-2)c1ccccc1 ?
SARS PLP yeast: -46.0%; Pf growth 96h: inconclusive; NS1 function inh: -101.1%; Shiga toxin inh: 22.6; Cycloheximide cs: 13.3
